# From PubChem BioAssay AID2322 (Broad Institute, 2010)
# The campaign covered roughly 27,000 compounds. About 120 (0.44%) were called active. What follows is part of a selection rich in actives, with near analogues and random picks from the rest. Unmarked numbers belong to inactive results. Cut-off read from the data, not from the text of the source: active = inhibition above about 20%; inconclusive = no clear call, values can overlap the other calls; inactive = below that.
# Biological target: Serine/threonine-protein kinase 33 (Homo sapiens) (UniProt Q9BYT3)
# Sequence (Q9BYT3 whole entry, looked up): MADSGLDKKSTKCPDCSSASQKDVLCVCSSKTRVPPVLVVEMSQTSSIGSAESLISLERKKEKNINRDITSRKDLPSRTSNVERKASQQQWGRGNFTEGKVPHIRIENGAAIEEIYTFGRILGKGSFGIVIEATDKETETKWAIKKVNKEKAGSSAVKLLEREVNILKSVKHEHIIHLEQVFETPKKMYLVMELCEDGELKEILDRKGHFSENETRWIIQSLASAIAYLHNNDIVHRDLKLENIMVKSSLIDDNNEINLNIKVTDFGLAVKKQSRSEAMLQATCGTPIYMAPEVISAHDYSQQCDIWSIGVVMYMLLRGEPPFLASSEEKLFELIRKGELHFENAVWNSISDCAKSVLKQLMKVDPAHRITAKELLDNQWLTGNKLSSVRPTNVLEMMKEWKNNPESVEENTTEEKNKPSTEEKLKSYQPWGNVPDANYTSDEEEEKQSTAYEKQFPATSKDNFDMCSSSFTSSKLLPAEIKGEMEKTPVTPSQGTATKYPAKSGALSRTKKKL
# Assay: STK33 kinase inhibitors, primary screen, biochemical, luminescence, ADP-Glo, MBP substrate (AID 2322)
# Conditions: at 12.5 µM, hits give high values
row,Compound,inhibition
1,O=C(COc1ccc2ccccc2c1Br)NCCN1CCOCC1,0.329%
2,COc1ccc(-c2nnc(SCC(=O)O)n2-c2ccccc2)cc1OC,0.684%
3,O=[N+]([O-])c1ccc(NCCNCc2cccnc2)cc1,0.298%
4,O=C(COc1ccc2oc3c(c2c1)CCCC3)Nc1cccnc1,-2.38%
5,Cc1ccccc1OCC(=O)Nc1cc(-c2nc3ccccc3s2)c(Cl)cc1Cl,-0.293%
6,O=C(CN1CCCC1)Nc1sc2c(c1C(=O)Nc1ccccc1)CCCC2,-1.02%
7,CC(C)c1ccc(OCC(O)Cn2cnc3ccccc32)cc1 (centres undefined),0.565%
8,CCc1ccccc1NC(=O)COc1cc(O)c2c(=O)cc(-c3ccccc3)oc2c1,6.95%
9,Cc1ccc(-c2nc3cc(NC(=O)COc4ccc([N+](=O)[O-])cc4)ccc3o2)cc1C,0.362%
10,O=C(CSc1nc2c(c(C(F)(F)F)n1)CCCC2)N1c2ccccc2Sc2ccccc21,2.75%
11,CCOC(=O)c1c(NC(=O)C2(C)Cc3ccccc3C(=O)O2)sc2c1CCCC2 (centres undefined),0.582%
12,C=CCN1C(=O)[C@]2(O[C@H](CCn3cc(CCO)nn3)[C@@H]([Si](C)(C)c3ccc(OC)cc3)[C@@H]2C)c2cc(N3CCOC3=O)ccc21,-0.0517%
13,O=C1c2ccccc2C(=O)N1CCCc1nc2ccccc2c(=O)n1-c1nc2ccccc2s1,-0.682%
14,Cc1ccc(-c2ccc(CCC(=O)O)n2-c2ccc(C(N)=O)cc2)cc1,-3.89%
15,Cn1c(=O)c2c(nc(SCC(=O)NC(C)(C)C)n2Cc2ccccc2F)n(C)c1=O,-1.84%
16,COC(=O)c1sccc1NC(=O)COc1cc(C)ccc1Cl,6.51%
17,O=C(CN1C(=O)COc2ccc(Cl)cc21)Nc1ccc(N2CCOCC2)cc1,6.98%
18,CC(C)S(=O)(=O)NCC1CCN(Cc2cccc(OCCO)c2)CC1,-4.57%
19,C[C@@H]1CCCCO[C@H](CN(C)C(=O)NC2CCCCC2)[C@@H](C)CN([C@H](C)CO)C(=O)c2cc(NS(=O)(=O)c3ccc(F)cc3)ccc2O1,-0.501%
20,CCn1c(SCC(=O)c2ccc(OC)cc2)nnc1-c1ccccc1F,-0.529%
21,CN(CC(=O)Nc1ccccc1C#N)S(=O)(=O)c1ccc2ccccc2c1,1.4%
22,Cc1ccc(-n2c(SCC(=O)Nc3ccc(F)c(F)c3)nnc2-c2cnccn2)cc1,-2.72%
23,C[C@H](CO)N1C[C@H](C)[C@H](CN(C)S(=O)(=O)c2ccc(Cl)cc2)Oc2ccc(NC(=O)C3CCCCC3)cc2C1=O,5.34%
24,COc1cc(-c2nc3ccccc3s2)ccc1OCC(=O)Nc1ccc(C)cc1,1.24%
25,COc1ccc(N(CC(=O)Nc2cccnc2)S(C)(=O)=O)c(OC)c1,1.05%
26,Cc1ccc(-c2nnc(SCC(=O)Nc3ccccc3OC(F)F)o2)cc1,2.8%
27,C[C@H](CO)N1C[C@H](C)[C@H](CN(C)S(=O)(=O)c2ccccc2)Oc2ccc(NC(=O)Cn3cnnn3)cc2C1=O,1.24%

row,Compound,inhibition
1,C[C@H]1CN([C@@H](C)CO)C(=O)c2cc(NC(=O)CCN3CCOCC3)ccc2O[C@@H]1CN(C)C(=O)Nc1ccc(C(F)(F)F)cc1,-0.787%
2,CCn1c(SCC(=O)Nc2ccc3c(c2)OCCO3)nnc1-c1ccncc1,0.907%
3,COC(=O)c1c(NC(=S)Nc2ccc(OC)cc2[N+](=O)[O-])sc2c1CCC(C)C2 (centres undefined),-1.18%
4,COc1ccccc1CC(=O)Nc1ccc(-c2nnc(-c3ccc(C)cc3)o2)cc1,6.73%
5,O=C1O[C@@H](c2ccccc2)[C@@H](c2ccccc2)N2[C@@H](c3ccccc3OCCO)[C@]3(C(=O)Nc4ccc(C#CC5(O)CCCCCC5)cc43)[C@@H](C(=O)N3CCN(c4ncccn4)CC3)[C@H]12,10.1%
6,C[C@@H]1CN([C@H](C)CO)C(=O)Cc2cc(NS(C)(=O)=O)ccc2O[C@@H]1CN(C)C(=O)Nc1ccc2c(c1)OCO2,1.61%
7,CCc1cc(C(=O)OC)c(NC(=O)CC2Sc3ccc(C(F)(F)F)cc3NC2=O)s1 (centres undefined),26.1% (active)
8,C[C@@H]1CN([C@@H](C)CO)C(=O)CCCn2cc(nn2)CO[C@@H]1CN(C)S(=O)(=O)c1cccc(F)c1,-2.04%
9,COc1cccc(NC(=O)CCC(=O)O)c1,-2.64%
10,Cc1ccc(-n2c(SCC(=O)Nc3cccc(C)c3C)nc3ccccc3c2=O)cc1,-0.698%
11,CCn1c(SCC(=O)c2ccc(OC)cc2)nnc1-c1ccc(Cl)cc1Cl,-3.02%
12,O=C(Cn1ccc([N+](=O)[O-])n1)NCc1cccs1,4.56%
13,O=C(c1ccc(NCc2cccnc2)c([N+](=O)[O-])c1)N1CCCCC1,2.99%
14,COc1ccc(NC(=O)CSc2nncc3ccccc23)c([N+](=O)[O-])c1,-3.11%
15,Cc1cc(C)cc(OCC(=O)Nc2cccc(-c3nnc(-c4ccccc4)o3)c2)c1,4.59%
16,Cc1cccc(NC(=O)CSc2nnc3c4ccccc4nc(-c4ccccc4)n23)c1,-2.64%
17,O=C(CSc1nnc(-c2ccccc2)n1-c1ccc(Cl)cc1)Nc1ccc(Cl)cc1,-3.34%
18,Cc1ccc(-c2nnc(Nc3ccc(C(=O)N(C)C)cc3)c3ccccc23)cc1S(N)(=O)=O,1.54%
19,CCOc1ccccc1NC(=O)C1C(C(=O)O)C2C=CC1C21CC1 (centres undefined),-4.9%
20,CCOC(=O)c1c(NC(=O)CSc2ncn[nH]2)sc2c1CCC2,3.47%
21,COC(=O)c1cc(NC(=O)Cc2ccccc2[N+](=O)[O-])ccc1Cl,1.83%
22,CCc1c(O)nc(SCC(=O)Nc2ccc(OC)cc2)n(-c2ccccc2C)c1=O,-1.3%
23,Cc1ccc(OCC(=O)Nc2cccc(NC(=O)c3ccco3)c2)cc1C,3.45%
24,COC(=O)Nc1ccc(S(=O)(=O)N2CCCC(C(=O)Nc3ccc(N(C)C)cc3)C2)cc1 (centres undefined),-2.4%
25,C=CCn1c(SCc2nc3ccccc3[nH]2)nnc1-c1cccc(C)c1,-1.59%
26,O=C(CCn1nc(-c2ccccc2)c2ccccc2c1=O)Nc1cccc(Br)c1,8.57%
27,O=C(CC(NC1CCCC1)C(=O)O)Nc1cccc(Cl)c1 (centres undefined),-4.61%

row,Compound,inhibition
1,Cc1ccc(NC(=O)CSc2ncnc3sc(C)c(C)c23)cc1,5.19%
2,Cc1ccc(S(=O)(=O)N(C)C[C@H]2Oc3ccc(NC(=O)Nc4cccc5ccccc45)cc3CC(=O)N([C@H](C)CO)C[C@H]2C)cc1,5.7%
3,O=C(CSc1nnc(-c2ccncc2)n1-c1ccccc1)Nc1ccc(OC(F)(F)F)cc1,1.66%
4,Cc1ccc(S(=O)(=O)N(C)C[C@@H]2Oc3ccc(NC(=O)Nc4ccc(F)cc4)cc3C(=O)N([C@H](C)CO)C[C@@H]2C)cc1,-2.65%
5,O=c1[nH]nc(-c2ccc(NCc3cccnc3)c([N+](=O)[O-])c2)c2ccccc12,0.832%
6,O=S(=O)(c1ccc(F)cc1)c1nc(-c2ccccc2Cl)oc1NCc1ccco1,4.44%
7,Cc1nn(CC(=O)NCc2ccccn2)c(C)c1[N+](=O)[O-],-1.47%
8,CS(=O)(=O)CCC(C(=O)N1CCOCC1)N1C(=O)c2ccc(Br)cc2C1=O (centres undefined),-0.215%
9,CCOC(=O)CCSc1nnc2c3ccccc3n(C)c2n1,0.466%
10,O=C1c2c(O)cc(O)cc2O[C@@H](c2ccc(O)cc2)[C@@H]1c1c(O)cc(O)c2c(=O)cc(-c3ccc(O)cc3)oc12,6.09%
11,CN(CC(=O)Nc1ccc(Br)cc1)S(=O)(=O)c1ccc2ccccc2c1,-0.268%
12,Cc1noc(C)c1NC(=O)Nc1ccc2c(c1)C(=O)N([C@H](C)CO)C[C@H](C)[C@@H](CN(C)Cc1ccc3c(c1)OCO3)OCCCC[C@@H](C)O2,-1.44%
13,N#Cc1c(NC(=O)C2CC(Cl)=CCC2C(=O)O)sc2c1CCC2 (centres undefined),-3.84%
14,COc1ccc(OC)c(NC(=O)Cn2cc(C(=O)C3CC3)c3ccccc32)c1,-2.72%
15,O=C(CCn1nc(-c2ccc(Cl)cc2)c2ccccc2c1=O)Nc1cccc(C(F)(F)F)c1,0.989%
16,O=C(c1cc([N+](=O)[O-])ccc1NCc1cccnc1)N1CCOCC1,0.472%
17,COc1cc(OC)c(C2=NOC(C(=O)Nc3cccnc3)C2)cc1Cl (centres undefined),-2.64%
18,COc1cc2c(cc1NC(=O)C1CCC(=O)N1S(=O)(=O)c1ccc(C)cc1)oc1ccccc12 (centres undefined),-1.01%
19,CCCn1c2ccccc2c2nnc(SCC(=O)Nc3cccc4ccccc34)nc21,0.6%
20,CCCC(O)C#Cc1cnc2c(c1)C(=O)N([C@H](C)CO)C[C@H](C)[C@H](CN(C)S(=O)(=O)c1ccc(C#N)cc1)O2 (some centres undefined),2.14%
21,COc1ccccc1NC(=O)CCC(=O)c1ccc(C)cc1,0.187%
22,Cc1ccc(NC(=O)CSc2nc3ccccc3s2)cc1[N+](=O)[O-],1.36%
23,CS(=O)(=O)N(CC(=O)Nc1ccc2ccccc2c1)c1cc(Cl)c(Cl)cc1Cl,0.303%
24,CN(CC(=O)Nc1ccc(C#N)cc1)S(=O)(=O)c1ccc(Cl)cc1,4.42%
25,O=C(Oc1ccccc1)c1cccc(COC(=O)c2cc3ccccc3oc2=O)c1,-1.52%
